Bioassay records: PubChem, several laboratories
This is a sample that favours compounds with a hit; in the whole collection about 4% have one here.
CSC inhib – blocks cancer stem cells | cancer stem cell-like cells viability, luminescence | 300,000 compounds, 1.1% hits | inhibition, % at 7.5 µM; in the data active = inhibition above about 75%; tested in HMLE shEcad cells
PAX8 inh HTS – inhibitors of PAX8 transcriptional activity in RMG-I cells. RMG-I TPO-luciferase reporter, SteadyGlo, 24 h. inhibition, % at 12.6 µM. 360,000 compounds, 1.2% hits;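 active = mean replicate inhibition at least 60% with every replicate also reaching 60%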;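 also: luciferase light reporting Pax8 driven TPO promoter activity; plate controls were median of neutral control wells for no effect and mitoxantrone controls for full effect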
Mdm2-MdmX inh – inhibitors of human Mdm2/MdmX interaction | O15151+Q00987 | inhibition, % at 8 µM | 330,000 compounds, 3% hits | SaOS-2 split-luciferase Mdm2/MdmX complementation, luminescence | AID 485346;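 active = inhibition of at least 50% at 8 µM in the primary screen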
Target sequence (O15151 whole entry, looked up): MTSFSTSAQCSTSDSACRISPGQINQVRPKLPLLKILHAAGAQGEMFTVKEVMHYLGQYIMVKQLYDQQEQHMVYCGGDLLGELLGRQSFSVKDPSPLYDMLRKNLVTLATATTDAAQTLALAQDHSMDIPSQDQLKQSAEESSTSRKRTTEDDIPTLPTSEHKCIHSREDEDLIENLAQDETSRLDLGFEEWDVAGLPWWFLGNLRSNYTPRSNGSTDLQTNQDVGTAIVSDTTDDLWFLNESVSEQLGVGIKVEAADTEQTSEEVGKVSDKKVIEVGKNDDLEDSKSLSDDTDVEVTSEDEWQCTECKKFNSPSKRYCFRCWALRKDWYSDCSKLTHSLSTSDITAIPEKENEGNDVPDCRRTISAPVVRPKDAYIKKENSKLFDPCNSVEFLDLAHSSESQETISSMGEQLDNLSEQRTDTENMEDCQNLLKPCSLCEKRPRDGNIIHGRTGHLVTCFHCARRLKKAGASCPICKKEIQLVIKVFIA
Target sequence (Q00987 whole entry, looked up): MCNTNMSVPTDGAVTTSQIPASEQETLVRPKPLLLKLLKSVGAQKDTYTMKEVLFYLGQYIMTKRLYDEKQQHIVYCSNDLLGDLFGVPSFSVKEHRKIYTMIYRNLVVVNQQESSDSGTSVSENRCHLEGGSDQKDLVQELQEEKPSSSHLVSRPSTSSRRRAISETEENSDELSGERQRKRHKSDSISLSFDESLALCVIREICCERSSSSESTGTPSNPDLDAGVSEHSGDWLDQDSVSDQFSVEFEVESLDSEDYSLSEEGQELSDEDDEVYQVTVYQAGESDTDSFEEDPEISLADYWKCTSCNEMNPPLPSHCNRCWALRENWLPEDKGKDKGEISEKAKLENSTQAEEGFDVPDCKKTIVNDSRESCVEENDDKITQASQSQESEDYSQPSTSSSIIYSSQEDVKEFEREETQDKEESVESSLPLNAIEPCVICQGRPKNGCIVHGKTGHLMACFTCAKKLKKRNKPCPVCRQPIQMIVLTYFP
Beta cell apopt – blocks beta cell apoptosis. INS-1E cytokine-induced death, ATP luminescence, 48 h; percent of positive-control rescue, neutral wells zero. protection from apoptosis, % (no concentration beside the values). 300,000 compounds, 0.8% hits;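 active = Every replicate reaches about 75%, or at least half do and their mean reaches it too, limit read from the data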;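 also: 0% = cytokine-treated negative control wells and 100% = positive control rescue; higher means more ATP so stronger rescue from cytokine killing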
Shn3 inh set2 – inhibitors of Schnurri-3 3'UTR reporter in osteoblasts. inhibition, % at 12.5 µM. Clone20 osteoblast Shn3 3'UTR firefly luciferase, 24 h. AID 588674. 360,000 compounds, 0.52% hits;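 active = mean inhibition of at least 75% with every replicate also reaching 75%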;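 also: 0% = median of neutral control wells and 100% = pilot-screen positive control compound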
Gli-Sufu antag – Gli-Sufu pathway antagonism; inhibition, % at 5 µM; AID 588413; 340,000 compounds, 0.74% hits; Sufu-KO-LIGHT fibroblasts, Gli luciferase reporter luminescence;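 active = inhibition above about 55%, limit read from the data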;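 also: 0% = DMSO-treated cells and 100% = wells with medium but no cells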
Starred values were filed as active, the others as inactive.

How did CCC1=Nc2cc(C(=O)NCC3CCCO3)ccc2Sc2ccc(Br)cc21 (stereo not given) do in these assays?
CSC inhib: 49; PAX8 inh HTS: 29; Mdm2-MdmX inh: 43; Beta cell apopt: 20; Shn3 inh set2: 21; Gli-Sufu antag: -5

How did CCCCN(C)c1c(C)nc2ccc(C(=O)N(CC)CCN(C)C)cn12 do in these assays?
PAX8 inh HTS: 82*; Shn3 inh set2: -3

Results for CO[C@H]1CN(C)C(=O)c2cc(NS(=O)(=O)c3cn(C)cn3)ccc2OC[C@H](C)N(C)C[C@H]1C ?
PAX8 inh HTS: 3

How did O=C(C1CCC1)N1CC(=O)N2[C@H](CO)[C@H](c3ccc(-c4cccnc4)cc3)[C@@H]2C1 do in these assays?
PAX8 inh HTS: 0

Results for Cn1cnc(Sc2ncnc3nc[nH]c23)c1[N+](=O)[O-] ?
CSC inhib: 84*; PAX8 inh HTS: 30; Mdm2-MdmX inh: 17; Beta cell apopt: -3; Shn3 inh set2: 55; Gli-Sufu antag: 0

Results for COc1ccc2nc(NC(=O)c3ccc([N+](=O)[O-])o3)sc2c1 ?
CSC inhib: 75*; PAX8 inh HTS: 30; Mdm2-MdmX inh: 0; Shn3 inh set2: -15; Gli-Sufu antag: -30

Results for CCCn1nc([N+](=O)[O-])c(C(C#N)c2nc3ccccc3o2)c(Cl)c1=O (stereo not given) ?
CSC inhib: 79*; PAX8 inh HTS: 1; Mdm2-MdmX inh: -17; Beta cell apopt: 0; Shn3 inh set2: 20; Gli-Sufu antag: 1

How did COc1ccc(S(=O)(=O)Nc2ccc3c(c2)C(=O)N([C@@H](C)CO)C[C@H](C)[C@H](CN(C)C(=O)NC2CCCCC2)OCCCC[C@H](C)O3)cc1 do in these assays?
PAX8 inh HTS: 4

How did CC(C)(C)OC(=O)NCc1ccc(CNC(=O)c2nc[nH]c2C(=O)NCc2ccc(CNC(=O)OC(C)(C)C)cc2)cc1 do in these assays?
PAX8 inh HTS: 55; Mdm2-MdmX inh: 17; Beta cell apopt: 48; Shn3 inh set2: 87*; Gli-Sufu antag: 36

How did Cc1ccc(-c2nc3cccnc3s2)cc1NS(=O)(=O)c1ccc2c(c1)OCCO2 do in these assays?
CSC inhib: 77*; PAX8 inh HTS: 22; Mdm2-MdmX inh: 39; Beta cell apopt: 8; Shn3 inh set2: -13; Gli-Sufu antag: -2

What do the screens show for `COCC(=O)N(C)C[C@H]1Oc2cc(-c3ccccc3F)ccc2S(=O)(=O)N([C@@H](C)CO)C[C@H]1C`?
PAX8 inh HTS: -4

What do the screens show for `CC1=NN(c2ccccc2)C(=O)C1C=Nc1ccc(N(C)C)cc1` (stereo not given)?
CSC inhib: 86*; PAX8 inh HTS: -26; Mdm2-MdmX inh: 10; Beta cell apopt: 10; Shn3 inh set2: 0; Gli-Sufu antag: -10

What do the screens show for `CC(=O)N1CCCc2cc(S(=O)(=O)N3CCCC(C(=O)N4CCN(c5ccccc5)CC4)C3)ccc21` (stereo not given)?
CSC inhib: -7; PAX8 inh HTS: 34; Mdm2-MdmX inh: 14; Beta cell apopt: 32; Shn3 inh set2: 83; Gli-Sufu antag: 46

Results for COc1ccc(/C=C2\SC(=S)N(CCC(=O)Nc3cccc(O)c3)C2=O)cc1OC ?
CSC inhib: 10; PAX8 inh HTS: 2; Mdm2-MdmX inh: 21; Beta cell apopt: 5; Shn3 inh set2: -15; Gli-Sufu antag: -9

Results for CSCCC(Nc1ncnc2ccc(Br)cc12)C(=O)O (stereo not given) ?
CSC inhib: -8; Mdm2-MdmX inh: 11; Beta cell apopt: -3; Shn3 inh set2: 9; Gli-Sufu antag: -5

Results for COCC#Cc1ccc([C@@H]2[C@@H](CO)N3C(=O)CN(C(=O)C4CCOCC4)C[C@H]23)cc1 ?
PAX8 inh HTS: 15

Results for Cc1cc(=O)oc2c3c(cc(OCC(=O)Nc4ccc(CCO)cc4)c12)OC(C)(C)CC3 ?
CSC inhib: 7; Mdm2-MdmX inh: 1; Beta cell apopt: 5; Shn3 inh set2: 91*; Gli-Sufu antag: 3

What do the screens show for `CC(C)NC(=O)Nc1ccc2c(c1)C(=O)N([C@H](C)CO)C[C@H](C)[C@@H](CN(C)S(=O)(=O)c1ccc(Cl)cc1)OCCCC[C@H](C)O2`?
PAX8 inh HTS: 24

Results for COCC(=O)N1C[C@H](C)[C@@H](OC)CN(C)C(=O)c2cc(NC(=O)c3cc(C)on3)ccc2OC[C@H]1C ?
PAX8 inh HTS: -4

What do the screens show for `C#C[C@]1(O)CC[C@H]2[C@@H]3CCc4cc(OC5CCCC5)ccc4[C@H]3CC[C@@]21C`?
CSC inhib: 98*; PAX8 inh HTS: 4; Mdm2-MdmX inh: 38; Beta cell apopt: 4; Shn3 inh set2: -8; Gli-Sufu antag: 3

How did CCCc1cc(=O)n(-c2nc3ccccc3s2)[nH]1 do in these assays?
CSC inhib: 140*; PAX8 inh HTS: -14; Mdm2-MdmX inh: -1; Beta cell apopt: -2; Shn3 inh set2: -2; Gli-Sufu antag: 2

What do the screens show for `COc1ccc(-c2ccc3c(c2)[C@H]2[C@H](CCN2S(=O)(=O)c2ccc(OC)cc2)[C@H](CO)N3C)cc1`?
PAX8 inh HTS: 95*

How did CCCCNc1c(-c2ccc(OC)c(Sc3ccc(OC)cc3)c2)nc2cnccn12 do in these assays?
PAX8 inh HTS: 5; Mdm2-MdmX inh: 33; Beta cell apopt: 7; Shn3 inh set2: 32; Gli-Sufu antag: 4

Results for C[C@@H]1CN([C@@H](C)CO)C(=O)c2cc(NS(C)(=O)=O)ccc2O[C@@H](C)CCCCO[C@@H]1CN(C)C(=O)NC1CCCCC1 ?
PAX8 inh HTS: -8

What do the screens show for `COC(=O)C1CCC(=O)N1C(c1ccc(OC)cc1)c1cc(OC)c(OC)c(OC)c1` (stereo not given)?
PAX8 inh HTS: 75*; Shn3 inh set2: 10; Gli-Sufu antag: 46

What do the screens show for `Cc1ccc(N=Nc2c(O)ccc3n[nH]nc23)cc1`?
CSC inhib: 8; PAX8 inh HTS: -129; Beta cell apopt: 99*; Shn3 inh set2: 33; Gli-Sufu antag: -6

What do the screens show for `C[C@H](NC(=O)C[C@H]1CC[C@@H](NC(=O)Nc2ccc3c(c2)OCO3)[C@@H](CO)O1)c1ccccc1`?
PAX8 inh HTS: 16

Results for C[C@@H]1CN([C@@H](C)CO)C(=O)c2cc(NC(=O)Nc3cccc4ccccc34)ccc2O[C@@H]1CN(C)Cc1ccc2c(c1)OCO2 ?
PAX8 inh HTS: 76*

How did C[C@@H]1CN([C@H](C)CO)C(=O)c2cc(NC(=O)Nc3ccc(C(F)(F)F)cc3)ccc2O[C@@H](C)CCCCO[C@H]1CN(C)S(=O)(=O)c1ccccc1 do in these assays?
PAX8 inh HTS: 96*

What do the screens show for `COCC#Cc1ccc(CC[C@H]2O[C@H]3CC[C@@H](CO)O[C@H]3C[C@@H]2n2cc(C3(O)CCCC3)nn2)cc1`?
PAX8 inh HTS: -55

How did C[C@@H]1CCCCO[C@@H](CN(C)S(=O)(=O)c2cccs2)[C@H](C)CN([C@@H](C)CO)C(=O)c2cc(NC(=O)Nc3ccc(C(F)(F)F)cc3)ccc2O1 do in these assays?
PAX8 inh HTS: 65*

Results for C[C@@H]1CCCCO[C@H](CN(C)C(=O)Nc2cccc3ccccc23)[C@H](C)CN([C@@H](C)CO)C(=O)c2cc(N(C)C)ccc2O1 ?
PAX8 inh HTS: 71*
